# GPR151 ag: human GPR151 activation; Q8TDV0; PathHunter beta-arrestin GPR151 cells, luminescence; activation, % at 11.2 µM; 1% of 650,000 active; AID 1508602; in the data active = activation above about 4.9%
# MITF inh: inhibitors of human MITF; O75030; AlphaScreen MITF homodimerization, bead proximity signal; inhibition, % at 2.6 µM; 0.91% of 650,000 active; AID 1259374; in the data active = inhibition above about 50%
# FBW7 activator: human FBW7 E3 ligase activation, primary screen; 0.13% of 650,000 active; normalized activity (activation), % at 26.1 µM; Q969H0; AlphaScreen FBW7–phospho-cyclin E peptide binding, activator screen; in the data active = normalized activity above about 1.9%;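 also: purified mutant Fbw7 with reduced substrate affinity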
# Target sequence (Q969H0 whole entry, looked up): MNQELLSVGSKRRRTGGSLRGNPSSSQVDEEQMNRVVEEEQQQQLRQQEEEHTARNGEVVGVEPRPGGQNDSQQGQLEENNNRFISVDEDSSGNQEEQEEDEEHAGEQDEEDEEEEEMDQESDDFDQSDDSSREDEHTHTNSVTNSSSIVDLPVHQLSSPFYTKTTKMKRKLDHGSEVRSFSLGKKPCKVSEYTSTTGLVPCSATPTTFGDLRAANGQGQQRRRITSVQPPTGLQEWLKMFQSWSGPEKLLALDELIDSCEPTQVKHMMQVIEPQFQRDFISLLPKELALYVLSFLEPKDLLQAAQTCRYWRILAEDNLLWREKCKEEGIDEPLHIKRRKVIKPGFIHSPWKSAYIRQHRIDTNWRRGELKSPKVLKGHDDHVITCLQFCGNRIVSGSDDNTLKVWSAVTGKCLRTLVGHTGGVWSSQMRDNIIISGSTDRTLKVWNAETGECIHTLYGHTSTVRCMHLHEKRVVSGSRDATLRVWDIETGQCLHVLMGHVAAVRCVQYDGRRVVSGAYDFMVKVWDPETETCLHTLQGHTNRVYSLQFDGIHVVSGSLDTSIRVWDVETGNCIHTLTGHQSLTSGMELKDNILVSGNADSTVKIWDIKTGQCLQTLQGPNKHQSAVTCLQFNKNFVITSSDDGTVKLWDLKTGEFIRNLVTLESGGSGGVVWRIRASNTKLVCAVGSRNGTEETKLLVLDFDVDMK
# TEAD-YAP block: TEAD-YAP interaction inhibition. 1.4% of 640,000 active. HEK-TIYL cells, TEAD-Gal4/YAP UAS-luciferase luminescence. inhibition, % at 9.12 µM; in the data active = inhibition above about 32%
# MITF confirm: confirmation of human MITF inhibitors; shares compounds with MITF inh; AlphaScreen MITF homodimerization, biotin/His-MITF beads; inhibition, % at 2.6 µM; 16% of 4,700 active; AID 1259372;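 active = inhibition above a cutoff derived from the DMSO control wells, cut at about 28% in these data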;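 also: inhibitors lower the bead chemiluminescence by keeping MITF from dimerizing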
# AS interf DR: AlphaScreen optical interference, dose response counter-screen. shares compounds with MITF inh. AlphaScreen optical interference counterscreen, cell-free. IC50, µM. 6% of 480 active; call rule not given here
# AlphaScreen intf2: optically interferes with AlphaScreen signal; 7.6% of 4,700 active; AID 1259376; shares compounds with MITF inh; LysRS AlphaScreen counterscreen, signal interference, triplicate; inhibition, % at 2.6 µM;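 active = inhibition above a cutoff derived from the DMSO control wells, cut at about 30% in these data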
# Hits are given with their value; i = inactive; nt = no result shown; ! = not active in a repeat. A selection: hits, their analogues and other compounds. The true share with any hit is near 3.5%.
SMILES,GPR151 ag,MITF inh,FBW7 activator,TEAD-YAP block,MITF confirm,AlphaScreen intf2,others
COc1c(O)cc(O)cc1O,i,72,i,i,60,i,AS interf DR=i
O=C(CN1CCOCC1)OCCCN=C1NS(=O)(=O)c2ccccc21,i,i,i,i,nt,nt,
Cc1cc(C)c(C(=O)COC(=O)c2cc(S(=O)(=O)N3CCOCC3)ccc2F)cc1C,i,i,i,i,nt,nt,
O=C(c1ccccc1F)N1CC(=O)N(CCc2ccccc2)C(=O)C1,i,i,i,i,nt,nt,
CSc1cccc(NC(=O)N[C@H]2C[C@H]3C(=O)N[C@@H](Cc4ccccc4)C(=O)N3C2)c1,i,i,i,i,nt,nt,
COc1ccc(C)cc1NC(=O)C(C)c1ccccc1 (stereo not given),i,i,i,i,nt,nt,
COc1ccccc1C(=O)Nc1ccc2nc(N3CCN(c4ncccn4)CC3)cc(C)c2c1,i,i,i,i,nt,nt,
CCOc1ccc(/C(O)=C2/C(=O)C(=O)N(CCN(CC)CC)C2c2ccc(Cl)cc2)cc1C (stereo not given),i,i,i,i,nt,nt,
O=[N+]([O-])c1sc2ccccc2c1NCCO,i,i,i,i,nt,nt,
CCOC(=O)c1c(NC(=O)/C=C/C(=O)O)sc2c1CCCCC2,i,i,i,i,nt,nt,
COC(=O)/C(=C/c1ccc2c(c1)OCO2)NC(=O)c1cccc2ccccc12,i,i,i,i,nt,nt,
CC1=C(C(=O)OCC(C)C)C(c2ccccc2Cl)CC(=O)N1 (stereo not given),i,i,i,i,nt,nt,
COc1cc(CN2CCN(CC3CC4C=CC3C4)CC2)cc(OC)c1OC (stereo not given),i,56,i,i,i,i,
Cc1cccc(NC(=O)C(=O)NCCO)c1C,i,i,i,i,nt,nt,
CCCS(=O)(=O)N1CCN(C2CCCCC2)CC1,i,53,i,i,i,i,
Cc1ccc(CN2CCN(C3CCCCC3)CC2)cc1,i,65,i,i,i,i,
CCOc1ccc(S(=O)(=O)NC2CCCCC2)cc1-c1nc2c(C(C)(C)C)nn(C)c2c(=O)[nH]1,i,76.8,i,i,i,i,
Cc1ccc(C(=O)NC2CCC(C)CC2)cc1NC1=NC2CS(=O)(=O)CC2S1 (stereo not given),i,i,i,i,nt,nt,
COc1ccc(C(=O)C(CCCCC(CN2CCCCC2)C(=O)c2ccc(OC)cc2)CN2CCCCC2)cc1 (stereo not given),i,i,i,i,nt,nt,
CS(=O)(=O)N1CCN(Cc2cccc(Br)c2)CC1,i,62.9,i,i,i,i,
CCOc1ccccc1OCCOCCN1CCN(Cc2ccccc2)CC1,i,84.7,i,i,i,i,
COc1cc(OC)cc(C(=O)N2CCN(Cc3cc(OC)c(OC)cc3OC)CC2)c1,i,i,i,i,nt,nt,
CC(C)(C)n1ncc2c(=O)n(Cc3cccc(F)c3)cnc21,i,54.5,i,i,i,i,
CN1CCN(CCOc2ccccc2-c2ccccc2)CC1,i,55,i,i,i,i,
COc1ccc(CN2CCN(Cc3ccc(F)cc3)CC2)c(OC)c1OC,i,60,i,i,i,i,
SMILES,GPR151 ag,MITF inh,FBW7 activator,TEAD-YAP block,MITF confirm,AlphaScreen intf2,others
COc1ccc(CN2CCCCC2)c(OC)c1OC,i,i,i,i,nt,nt,
O=C(COc1ccc(Cl)cc1)NCCO,i,i,i,i,nt,nt,
O=C(Cn1ncn2cccc2c1=O)N1CCc2ccccc2C1,i,66,i,i,67,i,AS interf DR=i
COC(=O)CSc1nnc(-c2ccc(OC)c(OC)c2)n1C,i,i,i,i,nt,nt,
CCOC(=O)c1cnc2c(C)c(Cl)ccc2c1Nc1ccc(O)cc1,i,i,i,i,nt,nt,
COc1ccc(Nc2nnc(SC3CCOC3=O)s2)cc1 (stereo not given),i,i,i,i,nt,nt,
CCOC(=O)c1ccc(NC(=O)CC2C(=O)N(c3ccc(F)cc3)C(=S)N2CCc2ccc(OC)c(OC)c2)cc1 (stereo not given),i,72!,i,i,i,i,
Cc1cc(C)c(OCCOCCN2CCNCC2)c(C)c1,i,i,i,i,nt,nt,
CCOC(=O)c1c(NC(=O)CN2CCN(CC)CC2)sc(C)c1C,i,86,i,i,i,i,
O=CN1CCN(C(=O)c2ccccc2Cl)CC1,i,i,i,i,nt,nt,
COc1ccccc1CN1CCN(Cc2ccc(C(F)(F)F)cc2)CC1,i,60,i,i,i,i,
O=C(Cc1ccc(-c2ccccc2)cc1)NNC(=O)Nc1ccc2c(c1)OCO2,i,i,i,i,nt,nt,
O=c1[nH]cc(N=Cc2ccc([N+](=O)[O-])o2)c(=O)[nH]1,i,85,i,i,64,i,AS interf DR=i
CC1CCN(C(=O)/C(=C\c2ccc(N(C)C)cc2)NC(=O)c2ccccc2)CC1,i,i,i,i,nt,nt,
COc1ccc(C2C3=C(Nc4ncnn42)c2ccccc2OC3c2ccc(F)cc2)cc1 (stereo not given),i,i,i,i,nt,nt,
CCc1ccc(CN2CCN(C3CCCC(C)C3)CC2)cc1 (stereo not given),i,64.2,i,i,i,i,
Cc1cccc(N2C(=O)CC(Nc3ccc(F)cc3)C2=O)c1 (stereo not given),i,i,i,i,nt,nt,
CC1CCN(Cc2csc(N)n2)CC1,i,53,i,i,i,i,
COc1ccc(C(=O)Cn2c(-c3nnc(C(C)C)o3)cc3ccccc32)cc1,i,i,i,i,nt,nt,
Fc1ccc(CN2CCN(C3CC4CCC3C4)CC2)cc1 (stereo not given),i,79.4,i,i,i,i,
Cc1ccc2nc(-c3ccc(NC(=O)CNCC(C)(C)CN(C)C)cc3)sc2c1,i,51.7,i,i,i,i,
NS(=O)(=O)c1ccc(N=Cc2cc3c(cc2[N+](=O)[O-])OCO3)cc1,i,64,i,i,56,i,AS interf DR=i
C=CCNC(=O)COc1ccc(S(=O)(=O)NC(C)c2ccccc2)cc1Cl (stereo not given),i,i,i,i,nt,nt,
O=C(N/N=C/c1ccc(C(F)(F)F)cc1)c1ccc(O)cc1O,i,69,i,i,i,i,
Cc1cccc2nc(CNCc3c(C(=O)N4CCOCC4)nc4ccccn34)cn12,i,i,i,i,nt,nt,
SMILES,GPR151 ag,MITF inh,FBW7 activator,TEAD-YAP block,MITF confirm,AlphaScreen intf2,others
CN(C)CCOc1cc(-c2cn[nH]c2)ccc1NC(=O)C(O)c1ccc(F)cc1 (stereo not given),i,i,i,i,nt,nt,
CCOc1ccc(CN2CCN(Cc3ccc(OCC)cc3)CC2)cc1,i,51,i,i,i,i,
FC(F)(F)c1ccccc1CN1CCN(Cc2ccncc2)CC1,i,71,i,i,i,i,
N#CCSc1nc2ccccc2c(=O)n1NC(=O)c1ccccc1,i,67,i,82,i,i,
CCN(CC)c1nc(NCCc2ccc(O)cc2)nc(N2CCN(c3ccccn3)CC2)n1,i,i,i,i,nt,nt,
CC1CCC(N2CCN(Cc3ccc(Cl)cc3)CC2)CC1 (stereo not given),i,69,i,i,i,i,
Cc1ccccc1S(=O)(=O)NNC(=O)C(=O)NNc1ccccn1,i,54,i,i,47,75,
COc1ccc(C2C(C#N)=C(N)N(c3ccc(OC)cc3)C3=C2C(=O)CCC3)cc1 (stereo not given),i,i,i,i,nt,nt,

# High-throughput results from PubChem.
